INHIBITION data for 53 compounds are collected here from ChEMBL document CHEMBL4513216, “Probing the Open Global Health Chemical Diversity Library for Multistage-Active Starting Points for Next-Generation Antimalarials” (ACS Infect Dis, 2020).

The whole screen tested about 68,000 compounds, of which about 2,700 (4%) showed an effect of 50% or more. The full list was thinned out, with strong results kept by preference.

The test system of the assay is Plasmodium berghei. As to the kind of experiment: Screen against P. berghei liver stage (PbLuc), transformed with Luciferase, at 2uM. The format is functional, HepG2. The conditions noted are these: tested at 2 uM.
With `CC(=O)N(C)C1CCN(c2ncc3c(n2)CCN3c2ccccc2)C1` (stereo not drawn), the INHIBITION was -13.72%.

As for `O=C(COc1coc(CN2CCCCC2)cc1=O)Nc1cccc(Cl)c1`, the INHIBITION is -13.13%.

As for `CCN1CCN(CC(O)c2ccc(F)cc2)CC1` (stereo not drawn), the INHIBITION is -5.15%.

On to `COc1ccc(NC(=O)CN2CCCCC2C2OCCO2)cc1` (stereo not drawn), for which the INHIBITION came out at -13.68%.

Regarding `Cc1ccccc1-c1noc(CNc2ccc(F)cc2OCCO)n1`, the INHIBITION is on record as 20.77%.

In the case of `Cc1ccc(N2C[C@H](C(=O)NCC3CC3)[C@@H]3CCO[C@@H]3C2)nn1`, the INHIBITION is listed as -2.72%.

For the compound `CCN(CC1CCCO1)C(=O)Nc1cc(C(N)=O)ccc1OC` (stereo not drawn), the INHIBITION came to 84.53%.

In the case of `CCc1csc(C2CCCN(C(=O)c3ccc(OC)nn3)C2)n1` (stereo not drawn), the INHIBITION was 11.18%.

Consider `CC(C)CN1CCC(NCCNc2cccnc2)CC1`, for which the INHIBITION stood at 2.06%.

Turning to `CCOCC1c2c(ncn2C)CCN1C(=O)c1cscn1` (stereo not drawn), the INHIBITION turned out to be 16.78%.

For the compound `COc1ccc(N(c2ccc(OC)cc2)c2ccc(C(=O)O)s2)cc1`, the INHIBITION is given as 14.95%.

As for `CCCc1nccn1-c1ccc(C(C)O)cc1` (stereo not drawn), the INHIBITION was 10.23%.

Regarding `CCN(CC)c1ccc(NC(=O)NC(C)Cn2cccn2)cn1` (stereo not drawn), the INHIBITION is recorded as 52.3%.

Take `CN(C)CCOCc1cncc2c1CCN(C(=O)C1CCOCC1)C2`: the INHIBITION was 26.48%.

For the compound `CC(NC(=O)N1CCc2sccc2C1)c1nncn1C` (stereo not drawn), the INHIBITION stood at 64.21%.

In the case of `CC(C#N)NS(=O)(=O)c1ccc2c(c1)N(C)CCC2` (stereo not drawn), the INHIBITION is given as -95.81%.

On to `CCOc1ccc(C(=O)N(C)Cc2nccn2CC(F)(F)F)cc1`, for which the INHIBITION is 52.57%.

In the case of `Cc1ccc(OCC2CCCN(C(=O)CN3CCOCC3)C2)cc1` (stereo not drawn), the INHIBITION came out at 38.67%.

With `O=S(=O)(c1cccs1)N1CC[C@H]2[C@H]1CCN2c1ncccn1`, the INHIBITION was determined as 56.76%.

On to `Cc1ccc(CN2CCCC(c3cncc(C)n3)C2)cn1` (stereo not drawn), for which the INHIBITION is reported as -0.15%.

With `Cc1nccc(C2CCCCN2Cc2cccc(F)c2)n1` (stereo not drawn), the INHIBITION is 94.5%.

With `CN(C)CCCNCCC(Cc1ccccc1)C1CCOC(C)(C)C1` (stereo not drawn), the INHIBITION came out at -18.52%.

Turning to `Fc1cccc(CN2CCOC3(COCCN(CC4CC4)C3)C2)c1` (stereo not drawn), the INHIBITION came to 3.11%.

Turning to `NC(=O)C1CCN(CC(=O)N(Cc2ccccc2)Cc2nccs2)CC1`, the INHIBITION was determined as 26.93%.

For `CC(C)COC(C)C(=O)N1CCCC1` (stereo not drawn), the INHIBITION was found to be 52.6%.

For the compound `O=C(Cc1ccon1)NC1CCCN(c2ccccc2F)C1=O` (stereo not drawn), the INHIBITION stood at 28.73%.

Turning to `Cc1nnc(NCc2cccnc2N(C)C)c(C#N)c1C`, the INHIBITION was 53.03%.

For `CN(C)C(=O)CO[C@H]1CN(Cc2ccc(F)cc2)[C@@H]2CCCO[C@H]12`, the INHIBITION turned out to be -84.27%.

On to `Nc1nc(CN2CCCCC2Cn2cncn2)nc2ccccc12` (stereo not drawn), for which the INHIBITION is listed as -42.37%.

Turning to `Cn1c(C2CCCN2C(=O)CN2CSCC2=O)nc2ccccc21` (stereo not drawn), the INHIBITION was -73.81%.

Take `Cc1cc2nc(CO[C@H]3CN(C4CCC4)C[C@H]3F)[nH]c2cc1C`: the INHIBITION stood at 46.17%.

On to `CCNC(=O)CN1CCCC(c2ccc(C(=O)O)cc2)C1` (stereo not drawn), for which the INHIBITION was determined as 2.06%.

Turning to `Cc1nc2cc(=O)[nH]n2c(C)c1CNC(=O)c1cnn(C(C)(C)C)c1`, the INHIBITION is given as -46.8%.

For the compound `Cc1cnn(CC2CCCN2C(=O)CCc2ccc3c(c2)OCO3)c1` (stereo not drawn), the INHIBITION is listed as -26.45%.

In the case of `O=C(NCCN1CCOCC1)NCC(O)c1cccc(F)c1` (stereo not drawn), the INHIBITION was determined as -27.69%.

Regarding `Cc1noc2ncc(C(=O)N3CCCC3c3cnn(C)c3)cc12` (stereo not drawn), the INHIBITION was 26.71%.

Regarding `CC(=O)N1CCCC1c1nc(N(C)C)ncc1-c1ccccc1` (stereo not drawn), the INHIBITION was 7.47%.

Take `Cc1ccc(-n2ccnc2-c2cn(C3CCNCC3)nn2)c(Cl)c1`: the INHIBITION is given as 36.26%.

In the case of `O=C(CN1C[C@@H]2CC[C@H]1CN(Cc1ccccn1)C2)Nc1ccccc1`, the INHIBITION stood at -16.18%.

Turning to `CCC(C)NC(=O)Nc1ccc(CN2CCOC2=O)cc1` (stereo not drawn), the INHIBITION amounted to -5.28%.

Take `Cc1ccnc(C2(C)CCCN2S(=O)(=O)c2cccnc2)n1` (stereo not drawn): the INHIBITION was -0.7%.

Regarding `O=C(c1ccc(F)c(F)c1)N1CCC(Cn2cc(CO)nn2)CC1`, the INHIBITION is given as 20.91%.

Take `CCS(=O)(=O)N1CCc2c(cccc2NCc2nc(C)c(C)o2)C1`: the INHIBITION was -23.97%.

`Cc1cncc(C2CCCN(C(=O)c3c[nH]c(=O)[nH]c3=O)C2)n1` (stereo not drawn): the INHIBITION turned out to be 50.72%.

As to `O=C(C1CCOC1)N1CCN(Cc2ccc3c(c2)CCO3)CC1` (stereo not drawn), the INHIBITION is 47.87%.

As for `Cc1nnsc1C(=O)NCc1cccnc1N1CCCC(O)C1` (stereo not drawn), the INHIBITION is reported as 41.59%.

Turning to `CC(CNC(=O)N1CCS(=O)(=O)CC1)Cc1cccs1` (stereo not drawn), the INHIBITION is listed as 8.03%.

With `O=C(N[C@@H]1CCN(Cc2cc3ccccc3s2)C[C@H]1O)c1cccnc1`, the INHIBITION is given as 60.35%.

As for `N#CCCN(CCC#N)C(=O)c1ccc(OCC2CC2)cc1`, the INHIBITION is on record as 5.98%.

Take `COc1nc2ccn(CCNc3cc(C)ccn3)c(=O)c2cc1C#N`: the INHIBITION is listed as 55.39%.

On to `Cc1nc(C)c(C(=O)NCCNc2ncccc2C(F)(F)F)s1`, for which the INHIBITION was -90.65%.

In the case of `CNc1cccc(C2CCCN(C(=O)c3cnccn3)C2)n1` (stereo not drawn), the INHIBITION was 36.98%.

With `CCC(O)CN1CCN(C(=O)c2sccc2C2CC2)CC1` (stereo not drawn), the INHIBITION is 34.97%.
